Screening results deposited in PubChem by National Center for Advancing Translational Sciences (NCATS).
GLS inh: glutaminase GLS (human) inhibition; O94925; GLS enzymatic activity, qHTS titration; Potency, µM (series often up to 45.5 µM), hits mostly inhibitors; hit rate 0.21% among 410,000
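Coupled fluorescence readout: glutamate oxidase/HRP/Amplex Red detect glutamate formed by hKGA from L-glutamine (1 mM solution added). Buffer 45 mM KH2PO4 pH 8.2, 0.02% Tween-20; reads at t0 and 30 min RT.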
HP1b binding inh: blocks HP1-beta chromodomain binding to methylated histone tails; P83916; AlphaScreen HP1-beta / biotin-H3K9me3 peptide binding; Potency, µM (titrated, usually from 114 µM), most hits filed as inhibitors; hit rate 0.56% among 390,000; AID 540317; also: nearly all actives have a fitted effect of over 70% in size
Target sequence (P83916 whole entry, looked up): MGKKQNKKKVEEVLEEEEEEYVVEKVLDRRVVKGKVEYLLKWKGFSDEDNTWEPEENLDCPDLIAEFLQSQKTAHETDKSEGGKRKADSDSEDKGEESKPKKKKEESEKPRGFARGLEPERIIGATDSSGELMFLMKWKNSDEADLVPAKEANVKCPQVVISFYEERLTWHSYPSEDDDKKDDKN
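Compound inhibition of the preformed complex between 50 nM HP1-beta and 50 nM biotinylated H3K9me3 peptide was read by AlphaScreen. Buffer was PBS pH 7.4 with 0.01% Tween-20. Incubations ran 30 min at room temperature, with 10 ug/mL donor/acceptor beads.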
BAZ2B inh: inhibitors of human BAZ2B bromodomain | AlphaScreen BAZ2B-H3K14Ac peptide displacement | Potency, µM (top dose mostly 114 µM), most hits filed as inhibitors | hit rate 4.4% among 360,000 | AID 504333; also: nearly all actives have a fitted effect of over 60% in size
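AlphaScreen displacement of biotin-H3(5-23)K14Ac peptide (50 nM final) from BAZ2B (50 nM final) in PBS pH 7.4, 0.01% Tween-20; complex preformed 30 min RT, then compounds (top 110 uM) 30 min RT, beads 20 min dark.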
JMJD2A Tudor: JMJD2A Tudor domain (human) inhibition; O75164; AlphaScreen JMJD2A-Tudor / H3K4me3 peptide binding; Potency, µM (titrated, usually from 114 µM), most hits filed as inhibitors; hit rate 4.4% among 390,000; AID 504339; also: nearly all actives have a fitted effect of over 50% in size
G9a inh: blocks human histone lysine methyltransferase G9a; Potency, µM (top dose mostly 102 µM), usual class: inhibitors; hit rate 8.8% among 350,000; G9a H3K9 monomethylation, AlphaScreen, 2 h; Q96KQ7; also: nearly all actives have a fitted effect of over 75% in size
Target sequence (Q96KQ7 913-1193 limits assumed): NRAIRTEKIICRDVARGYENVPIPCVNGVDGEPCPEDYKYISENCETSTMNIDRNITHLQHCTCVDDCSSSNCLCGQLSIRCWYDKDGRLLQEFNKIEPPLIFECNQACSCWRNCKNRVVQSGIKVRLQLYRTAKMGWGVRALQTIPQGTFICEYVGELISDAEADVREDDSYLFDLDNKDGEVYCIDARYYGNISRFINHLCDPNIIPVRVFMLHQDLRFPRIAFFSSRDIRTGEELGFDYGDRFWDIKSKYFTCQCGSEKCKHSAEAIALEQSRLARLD
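Enzyme 20 nM + cpd, 15 min RT; add b-H3K9 pep 500 nM / SAM 20 uM; 2 h RT; anti-H3K9me1 Ab 0.5 ug/mL + SA donor / anti-rabbit acceptor beads 20 ug/mL each, 10 min; AlphaScreen read.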
L3MBTL1 inh: blocks human L3MBTL1; AID 485360; AlphaScreen L3MBTL1–H3K9me1 peptide binding; Potency, µM (series often up to 57.1 µM), actives largely listed as inhibitors; hit rate 0.66% among 230,000; Q9Y468; also: nearly all actives have a fitted effect of over 60% in size
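Read-out is AlphaScreen signal from streptavidin donor and nickel chelate acceptor beads (10 ug/mL final each) bridging L3MBTL1 (50 nM) and biotinylated K9-monomethylated H3(1-15) peptide (75 nM), after 30 min compound exposure at room temperature.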
Large screens that a line does not name were inactive. This is a sample that favours compounds with a hit; in the whole collection about 10% have one here. Calls follow the shape of the dose curve; as a rule, active = well fitted curve in the direction sought with a large enough effect; inconclusive = small, poorly fitted or top-dose-only effect, or another doubt; inactive = no such curve, though single readings can be large; an effect the other way counts as inactive or inconclusive.

COc1cc(C)c(CNc2ccc(OC)c(OC)c2)cc1C	BAZ2B inh 45µM, G9a inh inconclusive (no result: GLS inh, HP1b binding inh, JMJD2A Tudor)
COc1ccc(C2/C=C\CN(C(=O)c3ccccc3)C(C)C(=O)N2Cc2ccc(F)cc2)cc1 (stereo unspecified)	none (no result: GLS inh, BAZ2B inh, G9a inh, L3MBTL1 inh)
CC(=O)c1ccc(NC(=O)CSc2ccsc2[N+](=O)[O-])cc1	BAZ2B inh 35µM, JMJD2A Tudor inconclusive, G9a inh 50µM
Cc1c(C(=O)O)cnc2c([N+](=O)[O-])cnn12	GLS inh inconclusive, JMJD2A Tudor 8.91µM, G9a inh 56.2µM, L3MBTL1 inh inconclusive
COC1=C(C(=O)O)N2C(=O)[C@@H](NC(=O)C(N)C3C=CCC=C3)[C@H]2SC1 (stereo partly specified)	none (no result: HP1b binding inh, BAZ2B inh, JMJD2A Tudor, G9a inh, L3MBTL1 inh)
CCCOc1cccc(C2c3c(-c4ccccc4O)n[nH]c3C(=O)N2Cc2ccco2)c1 (stereo unspecified)	BAZ2B inh inconclusive, JMJD2A Tudor inconclusive (no result: L3MBTL1 inh)
CC1(c2ccc([N+](=O)[O-])cc2)NC(=O)N(CC(=O)Nc2ccc(N3CCCCC3)cc2)C1=O (stereo unspecified)	HP1b binding inh inconclusive, BAZ2B inh 35µM, JMJD2A Tudor inconclusive, G9a inh 11µM
COC(=O)C1=C(C(=O)OC)C2(OC1c1cccc(F)c1)C(=O)c1ccccc1C2=O (stereo unspecified)	G9a inh 25.1µM (no result: L3MBTL1 inh)
S=c1nc(Cc2ccccc2)[nH]c2ccccc12	none (no result: L3MBTL1 inh)
Cc1ccc(Nc2nc3ccccc3c(=O)[nH]2)cc1C	none (no result: L3MBTL1 inh)
COc1ccc(CNc2ccc3c(c2)nc(C)n3C)cc1	G9a inh 3.5µM
CC(=O)c1cc2c(s1)c1cnn(Cc3ccccc3F)c(=O)c1n2C	none (no result: GLS inh, HP1b binding inh, BAZ2B inh, G9a inh, L3MBTL1 inh)
COc1cc(N2C(=O)C=CC2=O)c(OC)cc1Cl	HP1b binding inh 10µM, JMJD2A Tudor 10µM, G9a inh 2.5µM
COc1ccc(NC(=O)NNS(=O)(=O)c2ccc(Br)cc2)cc1	none (no result: L3MBTL1 inh)
C=C(C)C1CC=C(C)/C(=N\NC(=O)CNc2cccc3ccccc23)C1 (stereo unspecified)	G9a inh 10µM
CC(=O)Nc1ccccc1-c1nc2ccc(C(=O)N3CCN(c4cccc(C)c4)C(C)C3)cc2[nH]c1=O (stereo unspecified)	G9a inh inconclusive (no result: L3MBTL1 inh)
Cc1nnc(NC(=O)c2cc3ccccc3o2)s1	none (no result: L3MBTL1 inh)
Cc1cc(=O)c2c(O)c3c(O)cc(O)c4c5c(O)cc(O)c6c(O)c7c(=O)cc(C)c8c1c2c(c34)c(c65)c78	G9a inh 8.91µM (no result: GLS inh, HP1b binding inh, BAZ2B inh, JMJD2A Tudor, L3MBTL1 inh)
CC(C)OC(=O)CN1CCN(S(=O)(=O)c2cc(Cl)ccc2Cl)CC1	none (no result: L3MBTL1 inh)
COc1ccc(N=C(C)C2=C(O)c3ccccc3C2=O)cc1	BAZ2B inh inconclusive, JMJD2A Tudor inconclusive
CCN(CC)c1ccc(NC(=O)CNCc2ccccc2Cl)c(C)c1	HP1b binding inh 25µM, BAZ2B inh 18µM, JMJD2A Tudor 10µM, G9a inh 35µM (no result: L3MBTL1 inh)
COC(=O)C1CCN(c2cc(Cl)nc(N)n2)CC1	none
Clc1ccc(C2Nc3cccc4cccc(c34)N2)c(Cl)c1	HP1b binding inh inconclusive, JMJD2A Tudor 35µM (no result: BAZ2B inh, G9a inh, L3MBTL1 inh)
CC(=O)Nc1ccc(N=C(C2=C(O)c3ccccc3C2=O)c2ccccc2)cc1	HP1b binding inh inconclusive, BAZ2B inh 40µM, JMJD2A Tudor 56µM, G9a inh 40µM
CC1(c2ccccc2)NC(=O)N(CC(=O)Nc2ccc(N3CCOCC3)cc2N2CCOCC2)C1=O (stereo unspecified)	G9a inh 56µM
c1ccc(Cc2nn3c(C4COc5ccccc5O4)nnc3s2)cc1 (stereo unspecified)	GLS inh inconclusive, G9a inh 5µM
COc1ccc(OC)c(CNC(=O)Cn2nc(C)c3nn(-c4ccc(Cl)cc4)c(C)c3c2=O)c1	none (no result: L3MBTL1 inh)
COc1ccc(N2CCN(C(=O)CN3C(=O)COc4ccc(S(=O)(=O)N5CCC(C)CC5)cc43)CC2)cc1	BAZ2B inh inconclusive, JMJD2A Tudor inconclusive, G9a inh inconclusive (no result: L3MBTL1 inh)
COc1ccc2ccccc2c1CNCc1ccc(C)cc1	HP1b binding inh inconclusive, BAZ2B inh inconclusive, JMJD2A Tudor 22µM, G9a inh 50µM
O=[N+]([O-])c1ccc(Cl)c(CN2CCSCC2)c1	BAZ2B inh inconclusive, G9a inh inconclusive
CCOc1ccc2nc(SCC)[nH]c2c1	BAZ2B inh 89.1µM
COCCNc1nnc(SCC(=O)NNC(=O)c2ccc([N+](=O)[O-])cc2)s1	G9a inh 35µM
Nc1nnnn1CC(=O)N/N=C/c1cc([N+](=O)[O-])ccc1O	JMJD2A Tudor 20µM, L3MBTL1 inh 0.159µM
COc1ccc(C2=NN(c3nc(C(=O)O)cs3)C(O)(C(F)(F)F)C2)c(OC)c1 (stereo unspecified)	BAZ2B inh 50µM
CCOC(=O)C1=C(O)C(=O)NC(c2ccccc2)=C(OC2CCCCC2)C1	G9a inh 50.1µM
O=C(NC(=S)Nc1ccccc1O)c1cncc(Br)c1	GLS inh inconclusive (no result: BAZ2B inh, G9a inh, L3MBTL1 inh)
CC(C)(C)C1CCC(=NNc2ncc(C(F)(F)F)cc2Cl)CC1 (stereo unspecified)	BAZ2B inh 79µM (no result: L3MBTL1 inh)
O=C(NCC1CCCO1)C(c1cccs1)N(Cc1ccccc1)C(=O)c1ccc(-c2ccccc2)[nH]1 (stereo unspecified)	HP1b binding inh inconclusive, BAZ2B inh inconclusive, JMJD2A Tudor inconclusive, G9a inh inconclusive
NC(=O)CC1Nc2cccc3cccc(c23)NC1=O (stereo unspecified)	HP1b binding inh inconclusive
OCCN(Cc1ccccc1)Cc1cccc(C(F)(F)F)c1	HP1b binding inh inconclusive, BAZ2B inh inconclusive, JMJD2A Tudor 7.9µM, G9a inh 18µM (no result: L3MBTL1 inh)
Cc1nnc(NN)n(N)c1=O	HP1b binding inh 22µM, JMJD2A Tudor 32µM (no result: G9a inh)
Cc1c(C(=O)NCc2ccco2)oc2ccc(Br)cc12	BAZ2B inh inconclusive, G9a inh inconclusive, L3MBTL1 inh inconclusive
COc1ccc(C)cc1NC(=O)c1cc2c(=O)n3cccc(C)c3nc2s1	none (no result: L3MBTL1 inh)
